Results filed as inconclusive are left out. Where a call stands in place of a potency, no number is given. Calls of active or inactive are those of the source. Unless noted, the call rests on the fitted dose curve; in most records, active means well fitted curve in the direction sought with a large enough effect; inconclusive means small, poorly fitted or top-dose-only effect, or another doubt; inactive means no such curve, though single readings can be large; an effect the other way counts as inactive or inconclusive.
Key:
[1] = Cell Viability - H-4-II-E (AID 543);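 further: cells exposed to compound for 40 hours; nearly all actives have a fitted effect of over 35% in size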
Outline: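 Cells seeded at 1500 per well and rested 5 hr; compounds added; 40 hr incubation at 37 °C; CellTiter-Glo added, 20 min at room temperature; luminescence read. Hill-equation fits gave AC50.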

[2] = Cell Viability - SH-SY5Y (AID 544); details: SH-SY5Y neuroblastoma cell viability; viability change, negative = cytotoxic: at 92.2 µM (top of the series);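 further: cells exposed to compound for 40 hours; nearly all actives have a fitted effect of over 55% in size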
Outline: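 Cells were plated at 1500 per well and allowed 5 hr at 37 °C. Compounds were added across a concentration range and incubated 40 hr at 37 °C. CellTiter-Glo was added for 20 min at room temperature before luminescence reading.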

[3] = Cell Viability - Renal Proximal Tubule (AID 545);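 further: cells exposed to compound for 40 hours; nearly all actives have a fitted effect of over 40% in size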
Outline: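 Rat kidney proximal tubule cells, freshly isolated; 1000 cells/well, 5 hr settle, compound 40 hr 37 °C. CellTiter-Glo 20 min RT, luminescence read. AC50 by standard Hill fit.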

[4] = Cellular Toxicity (caspase-3) Hek293 (AID 664); details: HEK293 caspase-3 activation, DMSO = 0%, 100 µM tamoxifen = 100%; at 92.2 µM (top of the series);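 further: cells exposed to compound for 16 h at 37 °C before readout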
Outline: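 qHTS, HEK293 (human embryonic kidney), 16 h cpd exposure in complete medium. Caspase-3/7 activation = luminescence increase; normalized to DMSO/100 uM tamoxifen; Hill-fit AC50.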

[5] = Cell Viability - LYMP2-003 (AID 965);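 further: cells exposed to compounds for 24 h before reading; nearly all actives have a fitted effect of over 50% in size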
Outline: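 CellTiter-Glo luminescence (cellular ATP) after 24 h compound exposure at 37 C in complete medium; 2500 cells/well, 5 h settling beforehand. Concentration-response fitted to standard Hill equation for AC50. Tetraoctylammonium bromide served as positive control.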

[6] = Cell Viability - LYMP2-009 (AID 968); further: nearly all actives have a fitted effect of over 55% in size
[7] = Cell Viability - LYMP2-013 (AID 970); further: nearly all actives have a fitted effect of over 55% in size
Outline: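 Cytotoxicity is scored as a concentration-dependent drop in intracellular ATP in human lymphoblastoid cells after 24 hr compound exposure at 37 C. ATP is quantified by luciferase luminescence, and AC50 values come from Hill-equation modeling.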

[8] = Cell Viability - LYMP2-019 (AID 973); further: nearly all actives have a fitted effect of over 55% in size
Outline: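 Cytotoxicity is scored as a concentration-dependent drop in cellular ATP after cells (2500/well) receive compound for 24 hr at 37 C. Tetraoctylammonium bromide serves as positive control.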

[9] = Cell Viability - LYMP2-025 (AID 976)
Outline: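 Acute cytotoxicity is scored as a concentration-dependent fall in intracellular ATP, measured by luciferase luminescence, in human lymphoblastoid LYMP2-025 cells exposed to compound for 24 hours at 37 C. AC50 values come from standard Hill fits.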

[10] = Cell Viability - LYMP2-002 (AID 977)
Outline: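 In this qHTS viability screen, 2500 human lymphoblastoid cells per well receive compound for 24 hr at 37 C, and luciferase-based ATP luminescence gives the viability signal. Tetraoctylammonium bromide serves as positive control.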

[11] = Cell Viability - LYMP2-006 (AID 978); further: nearly all actives have a fitted effect of over 60% in size
Outline: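 qHTS, 1536-well; 2500 cells/well, 5 hr 37 C; cpd 24 hr 37 C; CellTiter-Glo 30 min RT; luminescence. Tetraoctylammonium bromide pos. ctrl. AC50 via Hill eqn.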

[12] = Cell Viability - LYMP2-008 (AID 980); further: nearly all actives have a fitted effect of over 60% in size
Outline: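 Cells seeded at 2500/well and rested 5 hr at 37 C; compounds added over a concentration range and incubated 24 hr at 37 C; CellTiter-Glo added, 30 min at room temperature; luminescence read and AC50 fitted with Hill model.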

[13] = Cell Viability - LYMP2-012 (AID 982)
[14] = Cell Viability - LYMP2-020 (AID 986); further: nearly all actives have a fitted effect of over 55% in size
Outline: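 Seed 2500 cells per well and incubate 5 hr at 37 C. Add compounds at a concentration series and incubate 24 hr at 37 C. Add CellTiter-Glo, wait 30 min at RT, read luminescence, and fit a Hill curve for AC50.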

[15] = Cell Viability - LYMP2-022 (AID 987); further: nearly all actives have a fitted effect of over 55% in size
Outline: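 Cells were seeded at 2500 per well, rested 5 hr at 37 C, and treated with titrated compounds for 24 hr at 37 C. Cellular ATP was then quantified by luciferase luminescence, and AC50 values were derived from Hill-modelled concentration-response curves.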

[16] = Cell Viability - LYMP2-026 (AID 989); further: nearly all actives have a fitted effect of over 50% in size
Outline: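 Cells are seeded at 2500 per well and held 5 hr at 37 C. Compounds are added in concentration series for 24 hr, then CellTiter-Glo reagent is applied and luminescence read.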

[17] = Cell Viability - LYMP1-002 - Assay at 40 hr (AID 994); further: nearly all actives have a fitted effect of over 60% in size
Outline: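 Cells are plated at 2500 per well and rested 5 hr at 37 C. Compounds are added and incubated 40 hr at 37 C. CellTiter-Glo reagent is added for 30 min at room temperature before luminescence is read.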

[18] = qHTS assay for small molecule agonists of retinoid X receptor alpha signaling (AID 588544; calls by dose curve); details: HEK293T RXRa-UAS-bla, beta-lactamase reporter, 18 h; 530 nm emission
[19] = molecular target: Retinoic acid receptor RXR-alpha (Homo sapiens) (UniProt P19793); assay: as above
Chain of Retinoic acid receptor RXR-alpha (Homo sapiens) (P19793 whole entry, looked up): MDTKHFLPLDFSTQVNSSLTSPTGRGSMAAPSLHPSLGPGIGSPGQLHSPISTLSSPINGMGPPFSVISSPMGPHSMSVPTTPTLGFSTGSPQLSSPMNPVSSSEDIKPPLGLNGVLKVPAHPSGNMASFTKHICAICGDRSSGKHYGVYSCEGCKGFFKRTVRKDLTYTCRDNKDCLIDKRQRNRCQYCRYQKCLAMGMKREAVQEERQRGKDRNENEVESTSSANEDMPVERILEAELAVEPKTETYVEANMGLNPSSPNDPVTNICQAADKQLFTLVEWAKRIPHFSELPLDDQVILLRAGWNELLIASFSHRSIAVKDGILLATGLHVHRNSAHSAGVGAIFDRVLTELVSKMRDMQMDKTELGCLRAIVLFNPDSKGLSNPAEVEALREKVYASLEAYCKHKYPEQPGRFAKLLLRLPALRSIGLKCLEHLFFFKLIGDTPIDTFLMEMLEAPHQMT

[20] = molecular target: Tumor necrosis factor (Homo sapiens) (UniProt P01375); assay: qHTS assay to identify small molecules that stimulate Tumor Necrosis Factor-alpha (TNF-alpha) secretion (AID 651757; active means well fitted curve in the direction sought with a large enough effect in the signal ratio; the % refers to the signal ratio)
Chain of Tumor necrosis factor (Homo sapiens) (P01375 whole entry, looked up): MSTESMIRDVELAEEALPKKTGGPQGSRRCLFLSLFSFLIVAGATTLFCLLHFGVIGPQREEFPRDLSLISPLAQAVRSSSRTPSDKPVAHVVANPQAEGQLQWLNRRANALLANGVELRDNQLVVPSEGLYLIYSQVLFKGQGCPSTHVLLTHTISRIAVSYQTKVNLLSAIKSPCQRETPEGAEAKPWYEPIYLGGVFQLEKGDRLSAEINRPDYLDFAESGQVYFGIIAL
Outline: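 Human monocytic THP-1 cells are plated, treated with compound and held at 37 C for 17 hrs. Labeled anti-TNF-alpha antibody mixture is then added; after 3 hr at room temperature, TR-FRET signal reports secreted TNF-alpha.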

Compound	Potency [1]	Potency [2]	outcome [3]	caspase-3 activation [4]	Potency [5]	Potency [6]	Potency [7]	Potency [8]	Potency [9]	Potency [10]	Potency [11]	Potency [12]	Potency [13]	Potency [14]	Potency [15]	Potency [16]	Potency [17]	max response [18] [%]	outcome [19]	outcome [20]
C=CCCl	inactive	inactive	inactive	0.123% (inactive)	inactive	inactive	inactive	inactive	inactive	inactive	inactive	inactive	inactive	inactive	inactive	inactive	inactive	-13.3	inactive	inactive
Nc1ncc([N+](=O)[O-])s1	inactive	inactive	inactive	-1.64% (inactive)	inactive	inactive	inactive	inactive	inactive	inactive	inactive	inactive	inactive	inactive	inactive	inactive	inactive	0.224	inactive	inactive
Nn1cnnc1	inactive	inactive	inactive	0.966% (inactive)	inactive	inactive	inactive	inactive	inactive	inactive	inactive	inactive	inactive	inactive	inactive	inactive	inactive	6.31	inactive	inactive
Cc1ccc(N)cc1Cl	inactive	inactive	inactive	0.465% (inactive)	inactive	inactive	inactive	inactive	inactive	inactive	inactive	inactive	inactive	inactive	inactive	inactive	inactive	-18.1	inactive	inactive
FC(Cl)(Cl)Cl	inactive	inactive	inactive	-1.27% (inactive)	inactive	inactive	inactive	inactive	inactive	inactive	inactive	inactive	inactive	inactive	inactive	inactive	inactive	-11.5	inactive	inactive
Cc1ccc2c(C)cccc2c1	inactive	inactive	inactive	-1.38% (inactive)	inactive	inactive	inactive	inactive	inactive	inactive	inactive	inactive	inactive	inactive	inactive	inactive	inactive	-13.5	inactive	inactive
C1CC2OC2CC1C1CO1 (stereo not given)	inactive	inactive	inactive	-2.81% (inactive)	inactive	inactive	inactive	inactive	inactive	inactive	inactive	inactive	inactive	inactive	inactive	inactive	inactive	-2.62	inactive	inactive

Reference: PubChem BioAssay (NCATS)
